Source: PubChem (National Center for Advancing Translational Sciences (NCATS))
The list is not random: actives were taken first. Their share in the collection is about 11%.
AMA1 RON2 block: qHTS for Inhibitors of AMA1-RON; Towards Development of Antimalarial Drug Lead: Primary Screen; AID 720542, 2013; Plasmodium falciparum AMA1 (3D7) - RON2 peptide interaction; hit rate 0.2% among 360,000; Potency, µM (highest dose often 58.2 µM), for the others: top-dose activity change, negative = inhibition, usual class: inhibitors; AlphaScreen AMA1-biotinylated RON2 peptide binding;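 also: 0% = vehicle wells and -100% = peptide control; nearly all actives have a fitted effect of over 45% in size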
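AMA1 (3D7) with his tag at 25 nM final met compounds first, then biotinylated RON2 peptide at 25 nM; detection used donor plus acceptor beads, 10 µg/mL apiece, read by AlphaScreen after 30 min at room temperature.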
Pf growth 48h: Primary qHTS for delayed death inhibitors of the malarial parasite plastid, 48 hour incubation. P. falciparum luciferase growth in erythrocytes, 48 h. Potency, µM (doses to about 28.7 µM), without a hit: at the highest dose activity change, negative = inhibition, actives largely listed as inhibitors. hit rate 5.9% among 310,000; also: % is scaled to controls: 0 for no effect and ±100 for the full control effect
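In quantitative HTS format, infected erythrocytes bearing luciferase-reporter parasites were treated for a single generation at 37 C. Luminescence after adding detection reagent served as the growth measure.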
Sm TGR inh: qHTS Assay for the Inhibitors of Schistosoma Mansoni Peroxiredoxins; Schistosoma mansoni thioredoxin glutathione reductase (TGR), Q962Y6; purified TGR, DTNB reduction, TNB absorbance 405 nm; Potency, µM (series often up to 114 µM), without a hit: at the top dose activity change, negative = inhibition, most hits filed as inhibitors; hit rate 3% among 360,000; AID 485364, 2010; also: % is scaled to controls: 0 for no effect and ±100 for the full control effect; nearly all actives have a fitted effect of over 60% in size
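Kinetic colorimetric format: TGR-catalysed, NADPH-driven DTNB reduction monitored via TNB absorbance. Enzyme dispensed at 20 nM; compound exposure 15 min at room temperature before reaction start.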
Pf growth 96h: Primary qHTS for delayed death inhibitors of the malarial parasite plastid, 96 hour incubation; P. falciparum luciferase reporter growth, 96 h; Potency, µM (highest dose often 28.7 µM), without a hit: at the top dose activity change, negative = inhibition, actives largely listed as inhibitors; hit rate 6.9% among 320,000; AID 504834, 2011; also: % is scaled to controls: 0 for no effect and ±100 for the full control effect
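P. falciparum expressing integrated firefly luciferase grown in erythrocytes (2% hematocrit, 0.05% parasitemia final) with compounds for 96 hours at 37 C, 5% CO2. Growth inhibition read as loss of luminescence after adding luciferase detection reagent.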
NS1 function inh: qHTS Assay for Inhibitors of Influenza NS1 Protein Function; Potency, µM (doses to about 46.1 µM), inactives show at the highest dose activity, positive = more growth; hit rate 0.4% among 270,000; AID 2326, 2010; calls by dose curve; also: actives are rising curves; nearly all actives have a fitted effect of over 50% in size
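Read-out: OD600 growth recovery of NS1-expressing budding yeast. Cells grown overnight at 30C in -URA glucose medium, washed, resuspended and diluted 1:100 in 2% galactose assay medium, pH 6.0. Same strain lacking NS1 served as positive control.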
* hit, by the source's call; i = inactive; ? = inconclusive; . = no result shown; [ ] = remark or other dose. Unless noted, calls follow the shape of the dose curve; as a rule, active = well fitted curve in the direction sought with a large enough effect; inconclusive = small, poorly fitted or top-dose-only effect, or another doubt; inactive = no such curve, though single readings can be large; an effect the other way counts as inactive or inconclusive. Potency is read from the fitted curve at half-maximal effect.

SMILES	AMA1 RON2 block	Pf growth 48h	Sm TGR inh	Pf growth 96h	NS1 function inh
CN(C)S(=O)(=O)N1CCN(S(=O)(=O)c2ccc(F)cc2)CC1	1%	7%	19%	10%	3%
O=C(CC1C(=O)NCCN1Cc1ccc(-c2ccccc2)cc1)NC1CCC1 (stereo not given)	6%	?	?	11%	-7%
COc1ccc(/C=C/C(=O)OCC(=O)Nc2ccc(Cl)cn2)cc1	5%	-2%	-21%	11%	.
COc1ccc(S(=O)(=O)n2ccc(-c3ccc4c(c3)CCC(C)(C)O4)n2)cc1	-1%	10µM*	15%	9.3µM*	2%
CC(=O)Nc1ccc(S(=O)(=O)N2CCC(NC(=O)C(Cc3cccc(F)c3)NC(C)=O)CC2)cc1 (stereo not given)	-6%	-1%	45µM*	?	3%
Cc1cccc(-c2nc(SCc3cc(=O)c4cccc(F)c4[nH]3)n[nH]2)c1	.	.	0%	.	.
NC(=O)c1ccc(NCCCN2CCOCC2)c([N+](=O)[O-])c1	2%	8%	.	-1%	1%
Cc1ccc(CN(C(=O)c2ccccc2[N+](=O)[O-])C2CCS(=O)(=O)C2)o1 (stereo not given)	-1%	13%	32µM*	48%	-8%
COc1ccc(NC(=O)C2CCCCN2N)cc1OCC(C)C (stereo not given)	-13%	?	18%	.	20%
CCCc1nnc(NC(=O)c2ccc(S(=O)(=O)N(C)c3ccccc3OC)cc2)s1	-12%	10µM*	-3%	13µM*	.
COc1ccc(S(=O)(=O)N2CCCCC2)cc1NC(=O)C1CSC2(C)CCC(=O)N12 (stereo not given)	10%	?	-3%	10%	-4%
Cn1cccc1CC(=O)N/N=C/c1ccc(C(C)(C)C)cc1	-6%	-6%	?	-6%	-1%
O=C(CCS(=O)(=O)c1ccc2c(c1)NC(=O)CO2)NCc1ccccc1	4%	5%	-2%	13µM*	-5%
Cc1ccc(N/C=C(\[N+](=O)[O-])S(=O)(=O)c2ccccc2)cc1	18%	9%	-19%	14%	.
O=C(NC(=S)N1CCN(c2ccccc2)CC1)c1c(F)cccc1F	79%	?	-4%	-19%	1%
Cc1ccc(C)c(-n2c(CNC(=O)c3ccco3)nnc2SCC(=O)N2CCc3ccccc32)c1	40%	8%	4%	13µM*	0%
CC(=O)N1CCc2c(sc(NC(=O)C3COc4ccccc4O3)c2C(N)=O)C1 (stereo not given)	13%	2%	-35%	12µM*	-3%
CC(C)N1CCC(N2CCN(Cc3ccc(-c4ccc(Cl)cc4)o3)CC2CCO)CC1 (stereo not given)	-6%	2.3µM*	13µM*	?	-7%
Cc1ccc(C(=O)Nc2ccc(N3CCN(C)CC3)cc2)cc1C	-3%	53%	-7%	12µM*	5%
CNC(=O)CSc1nc2cc(S(=O)(=O)Nc3ccccc3OC)ccc2o1	41%	15%	4%	-17%	-8%
CC(=O)Nc1ccc(C2(c3ccc(NC(C)=O)cc3)NC(=O)c3ccccc32)cc1	12%	1.3µM*	-17%	46%	14%
CCOc1ccc(CN2CCN(Cc3cnc(-c4ccccc4)s3)CC2CCO)cc1 (stereo not given)	3%	?	.	?	3%
COC(=O)CN=C1OC(=O)N2C(=O)C3=C4[C@@H](C[C@H]5C(=O)N(c6ccccc6)C(=O)[C@H]5[C@H]4[C@@]12Cc1ccccc1)[C@H]1C(=O)N(c2ccccc2)C(=O)[C@H]1[C@H]3C	11%	12µM*	-29%	?	-16%
O=C(Cc1ccc(Cl)cc1)NCC(c1cccs1)S(=O)(=O)c1ccc(F)cc1 (stereo not given)	.	.	-17%	.	.
CSc1ccc(-c2sc(Nc3ccccc3)n[n+]2-c2ccccc2)cc1	-23%	?	-2%	1.9µM*	-1%
SMILES	AMA1 RON2 block	Pf growth 48h	Sm TGR inh	Pf growth 96h	NS1 function inh
CC[n+]1ccc(C)c2cc(P(=O)(c3ccccc3)c3ccccc3)ccc21	?	13µM*	-6%	?	2%
COCCn1nnnc1C(c1ccc(OC)cc1OC)N1CCN(c2ccccc2F)CC1 (stereo not given)	3%	?	-18%	-28%	-14%
CCCCN(CCCNc1ncnc2nc[nH]c12)c1ccccc1	12%	?	-13%	12µM*	-8%
Cn1nccc1C(=O)N/N=C/c1c(O)ccc2ccccc12	93%	2.6µM*	-22%	10µM*	-12%
CC(=O)N1CCN(C(=O)c2cc(S(=O)(=O)N3CCCCC3)ccc2Cl)CC1	5%	-9%	-1%	13%	.
CCN(CC)CCNC(=O)c1cc2c(-c3cccc(OC)c3)nn(C)c2s1	-9%	1.5µM*	0%	?	3%
Cc1ccc(CCNC(=O)c2ccc3c(c2)N(Cc2ccccc2F)C(=O)c2ccccc2S3=O)cc1 (stereo not given)	.	.	11%	.	.
CN(C)C(CNC(=O)c1sc2ccccc2c1Cl)c1ccco1 (stereo not given)	-3%	.	.	.	.
Cc1ccc(Cl)cc1NC(=O)Cn1c(=O)c2ccccc2n2nncc12	.	.	3%	.	.
COc1cccc(C(=O)NN2c3ccccc3CCc3ccccc32)c1	-14%	9.3µM*	5%	13µM*	16%
CCOc1ccccc1NC(=S)N1CCCCCC1	-13%	-5%	-7%	0%	-1%
COc1ccc(OC)c(NC(=O)c2ccc3c(c2)c(C)c(C)n3Cc2ccc(F)cc2)c1	.	.	2%	.	.
COc1cccc(NS(=O)(=O)c2ccc3c(c2)N(C)C(=O)CC(=O)N3C)c1	.	.	1%	.	.
O=c1c2sc(-c3ccccc3)cc2nc2n1CCCCC2	-5%	300%	-9%	i	-35%
Cc1ccc(OCCOc2cccc(C=C3C(=O)NC(=O)NC3=O)c2)cc1	31%	339%	?	6%	-48%
